# Screens: PubChem BioAssay, National Center for Advancing Translational Sciences (NCATS)
# HCMV antiviral: blocks human cytomegalovirus replication; HFF cells, HCMV-luciferase reporter, 72 h; hits give low values; activity change, negative = inhibition, % at 57.5 µM; actives 4.5% (n = 410,000); AID 1259415; in the data active = activity change below about -60%; inconclusive = no clear call, values can overlap the other calls; inactive = above about -39%
#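 Human foreskin fibroblasts infected with luciferase-reporter HCMV at MOI 1 PFU/cell, compounds at two doses. Luciferase measured 72 h post infection; normalized to buffer-only basal and Salinomycin (10uM) controls.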
# Pf growth 48h: inhibits P. falciparum growth in the first generation, 48 h; P. falciparum luciferase growth in erythrocytes, 48 h; actives 5.9% (n = 310,000); AID 504832; Potency, µM (titrated, usually from 28.7 µM), for inactives: at the highest dose activity change, negative = inhibition, actives largely listed as inhibitors; also: potency is read from the fitted curve at half-maximal effect
#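 Firefly luciferase activity from engineered P. falciparum reports growth; inhibitors lower the luminescent signal. Cultures contained 2% hematocrit erythrocytes at 0.1% final parasitemia.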
# Pf growth 96h: inhibits malaria parasite growth, 96 h. P. falciparum luciferase reporter growth, 96 h. Potency, µM (titrated, usually from 28.7 µM), inactives show top-dose activity change, negative = inhibition, actives largely listed as inhibitors. actives 6.9% (n = 320,000); also: potency is read from the fitted curve at half-maximal effect
#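 Compounds incubated with erythrocytes infected by luciferase-expressing P. falciparum (2% hematocrit, 0.05% parasitemia final) for 96 hours, 37 C in 5% CO2. Growth inhibition scored as decreased luciferase luminescence.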
# HCV inhibitor: blocks hepatitis C virus. Potency, µM (titrated, usually from 41.8 µM), for inactives: top-dose activity change, negative = inhibition, actives largely listed as inhibitors. AID 651820. Huh7.5.1 HCVcc-Cre infection, luciferase reporter, 44 h. actives 3.4% (n = 340,000); also: potency is read from the fitted curve at half-maximal effect
#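 Luciferase read-out (15 sec integration) after a 15 min room-temperature substrate step quantifies HCVcc-Cre infection. Cells, 1,000 per well, had compound added 4 h post-plating, then virus at ~0.5 moi, and were cultured 44 h.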
# Numbers without * were called inactive; i = inactive; ? = inconclusive; . = no result shown; ! = not confirmed by another sample; [ ] = another dose, or the depositor's remark. Hits are enriched below; roughly 13% of the tested compounds scored in any of these assays. Unless noted, calls follow the shape of the dose curve; as a rule, active = well fitted inhibition curve with a large enough effect; inconclusive = small, poorly fitted or top-dose-only effect, or another doubt; inactive = no such curve, though single readings can be large or run the other way. % is scaled to controls: 0 for no effect and ±100 for the full control effect.
SMILES,HCMV antiviral,Pf growth 48h,Pf growth 96h,HCV inhibitor
CCn1cc2nc(SCc3cccc(C(F)(F)F)c3)n(Cc3ccc(Cl)cc3)c(=O)c2n1,-34,.,.,.
COc1ccc([C@H]2CC(=O)C=C(c3cc(C)ccc3F)C2)cc1,-11,-27%,13%,-24%
Cc1cc(OCC(=O)NCC(c2ccc(F)cc2)N2CCOCC2)ccc1Cl (stereo not drawn),-2,9.3µM*,9.3µM*,4%
CCCn1c(SCc2ccc(Cl)cc2)nc2c1c(=O)[nH]c(=O)n2C,?,?,?,-17%
Cc1cc(=O)oc2cc(OCC(=O)Nc3c(C(C)C)cccc3C(C)C)ccc12,-25,.,.,.
COc1ccc(Nc2nnc(-c3ccc(C)c(S(=O)(=O)N4CCOCC4)c3)c3ccccc23)cc1,-99*,.,.,.
Cc1ccc(NC(=O)c2nc(S(C)(=O)=O)ncc2N(Cc2ccccc2)Cc2ccco2)c(C)c1,-10,.,.,.
Cc1cccc(NC(=O)c2ccco2)c1C,-22,4%,10µM*,-3%
COc1ccc(-n2nnc3c(=O)n(Cc4cc(C)ccc4C)cnc32)cc1,-15,-19%,5.2µM*,?
Cc1c(Cl)cccc1N1C(N)=C(C#N)C(c2cc(CN3CCOCC3)cs2)C2=C1CCCC2=O (stereo not drawn),-13,.,.,.
C#CCNC(=O)C1=C[C@@H](c2ccc(Br)cc2)C[C@@H](OCCCCO)O1,-25,?,8.3µM*,-20%
COc1ccc(C(=O)N2CCOCC2)cc1Br,-15,8%,.,6%
O=C(Nc1ccc(C(=O)OC2CCCCC2)cc1)c1ccncc1,-78*,13%,5.2µM*,?
C(=N\Nc1nc2ccccc2[nH]1)/c1cccc2nccnc12,-15,?,?,?
O=C(O)CCSc1nc2ccccc2s1,-82*,-24%,1%,0%
Cc1ccc(C)c(NC2=NS(=O)(=O)c3ccccc32)c1,?,-7%,18%,6%
CCC1CCc2sc(C(=O)NCC(c3ccc(OC)cc3)N3CCOCC3)cc2C1 (stereo not drawn),-10,12µM*,?,?
Cc1cc(O)c(C(=O)/C=C/c2cccc([N+](=O)[O-])c2)c(=O)o1,-19,?,?,-8%
CC(C)(C)c1ccc(CSc2nnc(-c3ccccn3)n2Cc2ccco2)cc1,4,7.4µM*,.,?
COc1ccccc1NS(=O)(=O)c1cc(C(=O)N2CCCCCCC2)ccc1C,4,-22%,?,1%
CC1CC(C)C[N+](=C2C=C(N3CCCC3)CC(C)(C)C2)C1 (stereo not drawn),-102*,0.37µM*,?,3.5µM*
COc1ccc(C)c2sc(N(CCN(C)C)C(=O)/C=C/c3cccs3)nc12,?,?,?,14µM*
Cc1nn2c(COc3ccc(NC(=O)C(C)C)cc3)nnc2c2ccccc12,-31,?,37%,3%
CC(C)(C)OC(=O)N(CCc1ccccc1)Cc1ccccc1OCc1ccc(NC(=O)C2CCC2)cc1,?,.,.,0.56µM*
CCOc1ccc(CC(=O)NCc2ccc3c(c2)CCN3C(C)=O)cc1OCC,74,.,.,.
SMILES,HCMV antiviral,Pf growth 48h,Pf growth 96h,HCV inhibitor
Cc1cccc(OCC(=O)NCC(=O)N/N=C/c2cc(Br)cc(Br)c2O)c1,-83*,8%,0%,?
CCOC(=O)c1c(C)oc2nc(C)nc(NCC3CCN(Cc4ccccc4C)CC3)c12,-104*,.,.,.
Cc1cc(C)cc(NC(=O)CN2C(=O)c3ccccc3Sc3ccc(C(=O)N4CCCC4)cc32)c1,17,.,.,.
C=CCn1c(SC(C)C(=O)NCCC2=CCCCC2)nc2ccccc2c1=O (stereo not drawn),?,.,13µM*,?
C/C(=N\NC(=O)c1ccc(C)cc1C)c1ccc2c(c1)Nc1ccccc1S2,0,5%,-13%,3.5µM*
CCCCC/C=N/NC(=O)c1[nH]c2ccc([N+](=O)[O-])cc2c1C,-25,?,10µM*,?
COc1ccc(OC)c(N(C(=O)c2snc(C(N)=O)c2N)C(C(=O)NCc2ccccc2)c2ccc(O)cc2)c1 (stereo not drawn),0,10µM*,13µM*,?
O=C(N/N=C/c1ccc(O)c(O)c1)c1ccc(-n2cnnn2)cc1,4,?,?,?
O=C(O)c1cc(O)c(O)c(O)c1,.,?,8.5µM*,.
Cc1ccc(S(=O)(=O)N(C)C)cc1NC(=S)NC(C)CCCC(C)C (stereo not drawn),-73*,?,-72%,?
CCOc1ccc(OCC)c(NS(=O)(=O)c2c(C(=O)N3CCC(C)CC3)c(C)n(C)c2C)c1,10,.,.,.
CCc1ccc(CNC(=O)c2cc(=O)[nH]c3ccc(S(=O)(=O)N4CCCCC4)cc23)cc1,0,.,.,.
CCCC(=O)NCCc1cc2c(C)ccc(C)c2[nH]c1=O,?,0%,15%,0%
O=C(NCCNc1ccc2ccccc2c1)c1cccn2c(=O)c3sccc3nc12,.,?,1.9µM*,.
Cc1cc(C(C)(C)C)c(O)c(C(C)(C)C)c1,-27,10%,21%,-7%
COc1ccccc1NS(=O)(=O)c1cc([N+](=O)[O-])ccc1N/N=C/c1c(C)[nH]c2ccccc12,17,10µM*,.,?
COc1ncccc1C(=O)NC1CCCc2c1cnn2-c1ccc(C)c(C)c1 (stereo not drawn),-23,3%,12%,?
COc1ccc(Nc2nc(-c3sc(NC(C)=O)nc3C)cs2)cc1,.,.,10µM*,.
CSc1ncc2c(n1)-c1ccccc1N(Cc1ccccc1)S2(=O)=O,9,.,.,.
Cc1ccc(Cl)cc1NC(=O)Nc1nnc(N2CCCC(C)C2)s1 (stereo not drawn),13,.,.,.
CCCOc1ccc(Nc2cc(C)nc(C)n2)cc1,34,.,.,.
CCCCCn1c(=O)[nH]c2cc(C(=O)N3CCN(c4cc(Cl)ccc4C)CC3)ccc2c1=O,-10,.,.,.
Cc1ccc(-c2nnc(NC3CCCCC3)c3ccccc23)cc1S(=O)(=O)N1CCN(C)CC1,-74*,.,?,-29%
c1ccc(-n2cnc3ccccc32)nc1,?,18%,-9%,-23%
CSc1ncc(Cl)c(C(=O)Nc2ccccc2C)n1,-6,.,?,-9%
SMILES,HCMV antiviral,Pf growth 48h,Pf growth 96h,HCV inhibitor
CCOC(=O)CCCCC(=O)c1[nH]c(=O)[nH]c1CSc1nc(C)cc(C)n1,48,.,7%,5%
C#CCOCCOCCOCCNc1nc(N2CCN(C(=O)CCCCCCCCCCNC(=O)[C@@H](CCC(=O)O)n3cc(CCCCCN)nn3)CC2)nc(N2CCN(C(=O)CCCCCCCCCCNC(=O)[C@H](CCCCN)n3cc(C[C@@H](C)CC)nn3)CC2)n1,.,5.9µM*,?,-20%
CCN(C1CCCCC1)S(=O)(=O)c1ccc(OC)c(C)c1,-16,-9%,11%,1%
CCOc1ccc(C(OC(=O)c2ccco2)C(=O)NCc2ccc(C)cc2)cc1 (stereo not drawn),-74*,42%,?,-3%
CCOc1cc(CNCCSc2nnnn2C)cc(Br)c1OCc1ccccc1,41,?,.,2.8µM*
O=S(=O)(c1ccc(Br)cc1)c1nc(-c2ccco2)oc1NCCCn1ccnc1,-3,8.3µM*,?,8%
COc1ccc(-c2cc(C(=O)N(C)Cc3cccc(OC)c3OC)c3ccccc3n2)cc1OC,38,9.3µM*,?,?
Cn1c2c(c(=O)n(C)c1=O)C(c1ccccc1[N+](=O)[O-])CC(=O)N2 (stereo not drawn),12,.,.,.
